rTrxR1 inhibitor: rat TrxR1 inhibition; O89049; Potency, µM (series often up to 114 µM), for inactives: top-dose activity change, negative = inhibition, most hits filed as inhibitors; 1% of 390,000 active; recombinant rTrxR1, NADPH fluorescence consumption, selenite substrate; note: potency is the fitted concentration of half-maximal effect; nearly all actives have a fitted effect of over 65% in size
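Rat TrxR1 (90 nM in the dispensed reagent) was pre-reduced with 400 uM NADPH for 5 min at room temperature, then incubated with compound for 15 min. After 400 uM selenite was added, NADPH fluorescence (Ex 340/Em 450 nm) was followed for 8 min.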
TrxR1 substrate: is turned over as a substrate by rat TrxR1; purified TrxR1 substrate turnover, NADPH consumption readout; Potency, µM (doses to about 114 µM), without a hit: top-dose activity change, negative = substrate turnover; 0.01% of 390,000 active; note: potency is the fitted concentration of half-maximal effect; nearly all actives have a fitted effect of over 50% in size
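Rat TrxR1, dispensed at 90 nM, was prereduced with 400 uM NADPH (final) for 5 min at ~22 deg C, then incubated with compound 15 min before 400 uM selenite. A first-read NADPH fluorescence drop versus no-compound background flagged substrates.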
PI4K2A inh: inhibitors of human PI4K2A | Q9BTU6 | 0.13% of 420,000 active | AID 1346378 | activity change, negative = inhibition, % at 76.9 µM | purified PI4K2A, ADP-Glo luminescence, 1 h; stronger effect = lower value; in the data active = activity change below about -50%; inconclusive = mostly about -30% to -49%;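 note: -100% = wells without enzyme as full effect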
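In this quantitative HTS, ADP production by PI4K2A was quantified luminescently after 1 h at ambient temperature; 100 microM adenosine served as plate-quality control.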
GALK inh: inhibitors of human galactokinase. Potency, µM (highest dose often 57.5 µM), without a hit: top-dose activity change, negative = inhibition, hits mostly inhibitors. Purified GALK, Kinase-Glo residual ATP luminescence. AID 1868. P51570. 0.007% of 270,000 active; note: potency is the fitted concentration of half-maximal effect
Target sequence (P51570 whole entry, looked up): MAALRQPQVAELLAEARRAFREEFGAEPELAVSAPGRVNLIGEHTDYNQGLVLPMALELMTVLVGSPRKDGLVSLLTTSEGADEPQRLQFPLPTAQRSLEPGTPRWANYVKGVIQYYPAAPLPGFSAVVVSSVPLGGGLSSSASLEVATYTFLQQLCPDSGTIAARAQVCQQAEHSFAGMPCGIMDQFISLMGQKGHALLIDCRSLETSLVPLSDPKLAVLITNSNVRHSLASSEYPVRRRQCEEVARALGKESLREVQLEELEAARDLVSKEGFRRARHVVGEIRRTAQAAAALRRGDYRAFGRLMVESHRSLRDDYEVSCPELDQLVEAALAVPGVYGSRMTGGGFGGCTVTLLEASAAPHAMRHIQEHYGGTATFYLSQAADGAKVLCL
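Kinase-Glo Plus luminescence measured ATP left after a 1 h room-temperature reaction. The reaction used 5 nM GALK, 100 uM galactose and 35 uM ATP at pH 8.0 (20 mM HEPES, 5 mM MgCl2, 60 mM NaCl, 1 mM DTT, 0.01% BSA).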
An asterisk follows results filed as active; i = inactive; ? = inconclusive; . = not tested or not shown; [ ] = dose if it differs, or a comment. Hits are enriched below; roughly 1.1% of the tested compounds scored in any of these assays. Unless noted, calls come from the whole dose curve; as a rule, active = well fitted curve in the direction sought with a large enough effect; inconclusive = small, poorly fitted or top-dose-only effect, or another doubt; inactive = no such curve, though single readings can be large; an effect the other way counts as inactive or inconclusive. Unless noted, % is set by controls: 0 for no effect and ±100 for the full control effect.

SMILES	rTrxR1 inhibitor	TrxR1 substrate	PI4K2A inh	GALK inh
Cc1ccc(-c2c3c([nH]c(=S)c2C#N)CCCC3)o1	45µM*	-11%	-8	5%
Cc1ccc(S(=O)(=O)N2CCCC2C(=O)OCc2ccco2)cc1 (stereo not given)	7.9µM*	10%	-6	0%
O=C(NCc1ccco1)c1ccc2c(c1)C(=O)c1ccccc1-2	20µM*	4%[57.1 µM]	2	-7%
Cc1c(C(=O)NCc2ccc(Cl)cc2)sc2nc3n(c(=O)c12)CCC3	3%	-2%	-4	.
S=C(NCC1CCCO1)N1CCN(c2ccccc2)CC1 (stereo not given)	25%[57.1 µM]	9%	0	0%
Fc1ccc(/C=C/c2ccc3ccccc3n2)cc1	?	-15%	.	.
CCCOC(=O)c1cc(-c2ccc(/C=C3/C(=O)N(C)C(=O)C(C#N)=C3C)o2)ccc1Cl	18µM*	2%	-13	.
O=C(CN1CCN(Cc2ccccc2)CC1)NCc1ccc(Cl)cc1	12%[57.1 µM]	7%[57.1 µM]	0	-3%
CCN(CC)C(=O)Cn1ncc2c([nH]c3ccc(C)cc32)c1=O	11%	18%	-1	.
Cc1c(CC(=O)NCC(=O)N[C@H](Cc2ccccc2)C(=O)O)c(=O)oc2cc(O)ccc12	79µM*	i	-2	.
CCOC(=O)C1Nc2ccccc2C2C(O)C(O)CC12 (stereo not given)	18µM*	-4%	-19	.
O=C(COC(=O)c1cccnc1Cl)c1ccc(F)cc1	13%	-4%	-7	0%
CC(=O)c1ccc(NC(=O)CSc2nnc(-c3ccco3)c(-c3ccco3)n2)cc1	7.1µM*	-3%[57.1 µM]	?	4%
CCCCCCCCCCCCCCCCCCN(C)C	.	.	0	.
O=C(/C=C/c1ccco1)Nc1ccc(N2CCCC2)cc1	32µM*	-3%	-2	0%
CCCCSc1nc(NCc2ccco2)c2c3c(sc2n1)COC(C)(C)C3	-12%	5%	-5	0%
O=C(CCN1CCC2CCC(C2)C1)c1ccccc1 (stereo not given)	0.71µM*	3%[11.4 µM]	9	.
Cc1ccc(C2C(C(=O)c3cc4ccccc4o3)=C(O)C(=O)N2CCN2CCOCC2)o1 (stereo not given)	22µM*	-9%	-6	0%
CC(=O)CCc1oc2ccc(C)cc2c1-c1ccccc1	7%[57.1 µM]	8%[57.1 µM]	1	11%
CC(=O)C1=C(O)C(=O)N(CCN2CCOCC2)C1c1ccccc1 (stereo not given)	50µM*	-3%	0	-4%
Cc1cc(C)nc(SCc2cc(=O)c(OC(=O)c3ccc(Br)o3)co2)n1	79µM*	-11%	26	-1%
CCN(C(=O)COC(=O)/C=C/c1ccco1)c1c(N)n(Cc2ccccc2)c(=O)[nH]c1=O	50µM*	-2%	3	.
COc1ccc(C(=O)N/C(=C/c2cccs2)c2nc3ccccc3[nH]2)cc1OC	-5%	-6%	0	.
COc1ccc(C(=O)/C=C/c2cn(CC(O)CN3CCN(C)CC3)c3ccccc23)cc1OC (stereo not given)	15%	-4%[57.1 µM]	-1	1%
COc1cc(/C=C2\N=C(C)OC2=O)cc(Cl)c1OC(C)=O	40µM*	-5%	-2	-2%
SMILES	rTrxR1 inhibitor	TrxR1 substrate	PI4K2A inh	GALK inh
C/C=C\C=C/C(=O)Nc1cccc(C2=NOC3(C2)C[C@@H](C(N)=O)N(C(=O)/C=C/CC)C3)c1 (stereo not given in full)	16µM*	0%	-17	4%
COC(=O)[C@]12C[C@H](CC(=O)NCc3cccc(C(F)(F)F)c3)C(=O)N(Cc3cccc4ccccc34)C1=C[C@H](C(C)(C)C)O[C@@H]2C	.	.	1	.
Cc1ccc(C(=O)CC(C(=O)O)n2cnc([N+](=O)[O-])n2)cc1 (stereo not given)	32µM*	-7%	-6	2%
CNS(=O)(=O)c1cc(-c2nnc(Nc3cc(C)ccc3C)c3ccccc23)ccc1C	6%	-6%	2	.
CC(=O)n1ccnc1	12%	5%	2	.
O=[N+]([O-])c1ccc(O/N=[N+](\[O-])N2CCCC2)c([N+](=O)[O-])c1	18µM*	-7%	.	.
O=S(=O)(NCCS(=O)(=O)N1CCN(c2ccccc2)CC1)c1ccc(Br)cc1	16%[57.1 µM]	1%[57.1 µM]	3	.
COC1=CC(=O)C(OC)=C(OC)C1=O	50µM*	-9%	-3	.
COc1ccc(N/N=C(/C#N)S(=O)(=O)c2nsc(C)c2C#N)cc1	?	-20%	6	?
CC(=O)C(Sc1nn(C)c(=S)s1)C(=O)Nc1ccccc1 (stereo not given)	22µM*	4%	-7	-2%
COc1ccc(C=C2C=C(C(C)(C)C)C(=O)C(C(C)(C)C)=C2)cc1OC	11µM*	1%	-2	2%
Cc1nc([N+](=O)[O-])c(Br)n1Cc1ccc(Cl)c(Cl)c1	10µM*	-4%	23	-11%
Cc1csc(NC(=O)c2cn3ccccc3n2)n1	4%	-6%	-56*	18%
O=C(CCS(=O)(=O)c1ccccc1)N1CCN(c2cccc(C(F)(F)F)c2)CC1	79µM*	-2%	6	-7%
CCc1ccccc1NC(=O)CN(C)Cc1c(O)ccc2ccccc12	40µM*	6%	3	14%
N#Cc1cccc(NC(=O)C2CCN(c3nc(-c4ccc(Cl)cc4)no3)CC2)c1	14%[57.1 µM]	3%[57.1 µM]	-6	.
Cc1ccc(S(=O)(=O)N(C)C)cc1NC(=O)COC(=O)c1sc2cc(Cl)ccc2c1Cl	35µM*	0%	-6	-2%
COc1ccc(S(=O)(=O)N2CCN(c3ccccc3F)CC2)cc1-c1noc(C)n1	23%[0.457 µM]	13%	-2	.
CCN(CC)C(=O)CC[C@H]1CC[C@]2(CCCN(C(=O)c3ccco3)C2)O1	.	.	5	.
CC(=O)OCC(NC(=O)C1CCCN1C(=O)OC(C)(C)C)C1OC(n2cc(F)c(=O)[nH]c2=O)C(OC(C)=O)C1OC(C)=O (stereo not given)	7%	3%	.	.
C=C(C)C(=O)Nc1cccc(C2=NOC3(C2)C[C@@H](C(N)=O)N(C(=O)C(=C)C)C3)c1 (stereo not given in full)	-18%[57.1 µM]	-5%[57.1 µM]	-29	0%
CC(=O)Oc1oc(-c2ccccc2)nc1/C=N/c1ccccn1	7.1µM*	-3%	-3	-4%
COCCN(C(=O)c1cc(-c2ccco2)nc2ccccc12)c1c(N)n(Cc2ccccc2)c(=O)[nH]c1=O	?	5%	-11	.
CCn1cc(C(=O)NCc2ccc(C)o2)c2cc(OC)c(OC)cc2c1=O	22µM*	-1%	-3	1%
CCOC(=O)c1c(C)oc2nc(C)nc(N3CCN(c4cccc(C(F)(F)F)c4)CC3)c12	32%	-3%	2	.
SMILES	rTrxR1 inhibitor	TrxR1 substrate	PI4K2A inh	GALK inh
CCS(=O)(=O)c1oc(-c2ccc(F)cc2)nc1S(=O)(=O)c1ccc(Br)cc1	0.56µM*	8%	80	.
Cc1ccccc1-c1nc(-c2cccnc2)no1	-6%	-2%	-2	6%
Cc1ccc(-n2[nH]c(C)c(N=Nc3cccc(-c4cccc(C(=O)O)c4)c3O)c2=O)cc1C	.	.	-8	.
O=C(/C=C/c1ccco1)N(Cc1cccc(F)c1)C1CCS(=O)(=O)C1 (stereo not given)	35µM*	-4%	-21	4%
CC1(C)OC(=O)Nc2ccc(Br)cc21	.	.	-4	.
CS(=O)(=O)c1oc(-c2ccc(F)cc2)nc1S(=O)(=O)c1ccc(Cl)cc1	0.5µM*	11%	38	.
